Pol kappa inh = inhibitors of human DNA polymerase kappa | Q9UBT6 | purified Pol kappa, fluorescent DNA synthesis assay, 10 min | Potency, µM (series often up to 107 µM), for the others: at the top dose activity, negative = inhibition, most hits filed as inhibitors | hit rate 0.53% among 400,000 | AID 588579; note: potency is the fitted concentration of half-maximal effect; % is set by controls: 0 for no effect and ±100 for the full control effect
Target sequence (Q9UBT6 whole entry, looked up): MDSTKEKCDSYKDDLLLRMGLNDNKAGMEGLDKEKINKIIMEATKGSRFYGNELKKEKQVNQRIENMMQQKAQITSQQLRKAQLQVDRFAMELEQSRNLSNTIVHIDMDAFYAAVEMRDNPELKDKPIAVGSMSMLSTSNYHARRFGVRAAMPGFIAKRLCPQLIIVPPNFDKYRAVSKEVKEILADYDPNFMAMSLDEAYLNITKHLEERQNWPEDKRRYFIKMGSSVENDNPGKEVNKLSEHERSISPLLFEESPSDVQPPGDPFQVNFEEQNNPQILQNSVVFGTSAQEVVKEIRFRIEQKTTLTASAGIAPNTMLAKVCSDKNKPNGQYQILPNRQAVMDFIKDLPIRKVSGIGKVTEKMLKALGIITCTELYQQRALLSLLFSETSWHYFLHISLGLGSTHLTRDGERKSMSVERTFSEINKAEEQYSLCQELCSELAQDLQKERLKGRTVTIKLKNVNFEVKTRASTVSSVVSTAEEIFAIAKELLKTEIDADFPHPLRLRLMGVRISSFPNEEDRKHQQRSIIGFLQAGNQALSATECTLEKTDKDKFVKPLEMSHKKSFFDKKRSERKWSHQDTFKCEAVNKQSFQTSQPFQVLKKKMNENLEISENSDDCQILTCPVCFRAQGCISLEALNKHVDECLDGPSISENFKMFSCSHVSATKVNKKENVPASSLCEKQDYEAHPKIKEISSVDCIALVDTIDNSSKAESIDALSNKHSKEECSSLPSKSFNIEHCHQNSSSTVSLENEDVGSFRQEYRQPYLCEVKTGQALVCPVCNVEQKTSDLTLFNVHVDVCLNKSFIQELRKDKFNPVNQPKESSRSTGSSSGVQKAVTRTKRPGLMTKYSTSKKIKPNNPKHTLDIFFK
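First, compounds were pin-transferred onto 10 nM Pol kappa. After 15 min at room temperature, substrate was added to 50 nM final. Fluorescence was then measured kinetically at 0 and 10 min.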
PI5P4Ka inh = PI5P4K alpha (human) kinase inhibition | PI5P4Kalpha enzyme, ADP-Glo luminescence, 60 min; hits give low values | max response, % | hit rate 1.2% among 330,000 | AID 652105; active = max response of -50% or lower; inconclusive = between -30% and -50%; inactive = -30% or higher; note: value at the top dose of about 77 µM; % is set by controls: 0 for no effect and ±100 for the full control effect
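Compounds were pin-transferred onto PI5P4Kalpha and substrate in HEPES pH 7.4 buffer with EGTA, CHAPS and 5% DMSO. ATP (5 microM final) started the reaction, which ran 60 minutes at room temperature before ADP-Glo detection.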
Pol beta inh = blocks human DNA polymerase beta activity; Pol beta primer extension/strand displacement, fluorescence kinetic; Potency, µM (top dose mostly 114 µM), for inactives: at the top dose activity change, negative = inhibition, hits mostly inhibitors; hit rate 1.3% among 340,000; AID 485314; note: potency is the fitted concentration of half-maximal effect; % is set by controls: 0 for no effect and ±100 for the full control effect
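Reaction started by 50 nM substrate onto compound-treated Pol beta (10 nM, 15 min preincubation, room temperature); plates read at 0 min and 10 min. Normalized concentration-effect data fitted by four-parameter Hill equation.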
WRN helicase inh = blocks human WRN helicase; hit rate 0.46% among 360,000; AID 651768; Potency, µM (series often up to 114 µM), inactives show at the top dose activity change, negative = inhibition, hits mostly inhibitors; Q14191; WRN helicase unwinding, fluorescent forked duplex, kinetic; note: potency is the fitted concentration of half-maximal effect; % is set by controls: 0 for no effect and ±100 for the full control effect; nearly all actives have a fitted effect of over 55% in size
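WRN at 20 nM final preincubated with compound 15 min at room temperature; reaction started with 100 nM fluorophore/quencher forked duplex oligonucleotide and 2 mM ATP final. Unwinding followed kinetically by red fluorescence (ex 525, em 598 nm).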
POLI inh = inhibitors of human DNA polymerase iota; Potency, µM (series often up to 115 µM), for the others: at the highest dose activity, negative = inhibition, hits mostly inhibitors; Q9UNA4; hit rate 1% among 390,000; Pol iota fluorescent replication assay, 10 min; AID 588590; note: potency is the fitted concentration of half-maximal effect
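Fluorescent replication assay read twice, at 0 min and 10 min after adding 50 nM (final) substrate. Enzyme (10 nM) and compounds were first incubated 15 min at room temperature; enzyme-free buffer wells were negative controls.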
POLH inh = blocks human DNA polymerase eta activity; hit rate 1.2% among 390,000; recombinant Pol eta, fluorescent DNA replication assay; Potency, µM (highest dose often 114 µM), for inactives: top-dose activity change, negative = inhibition, most hits filed as inhibitors; Q9Y253; note: potency is the fitted concentration of half-maximal effect; % is set by controls: 0 for no effect and ±100 for the full control effect
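Pol eta at 10 nM preincubated with compounds 15 min at room temperature; reaction started with fluorescent substrate (50 nM final) and read kinetically at 0 and 10 min.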
ADP-Glo interf = interferes with ADP-Glo detection without enzyme present. 1,100 tested, under 10 active. ADP-Glo detection counter-screen, luciferase luminescence, no enzyme. Potency, µM (top dose mostly 76.9 µM), for inactives: at the top dose activity change, negative = inhibition, actives largely listed as inhibitors. shares compounds with PI5P4Ka inh
Numbers without * were called inactive; i = inactive; ? = inconclusive; . = no result given; [ ] = remark or other dose. Rows were chosen to be rich in hits. Some 2.8% of all compounds tested hit in one or more screens of this group. Unless noted, calls come from the whole dose curve; as a rule, active = well fitted curve in the direction sought with a large enough effect; inconclusive = small, poorly fitted or top-dose-only effect, or another doubt; inactive = no such curve, though single readings can be large; an effect the other way counts as inactive or inconclusive.

SMILES	Pol kappa inh	PI5P4Ka inh	Pol beta inh	WRN helicase inh	POLI inh	POLH inh	ADP-Glo interf
CCc1sc(C(=O)Nc2ccc3c(c2)OCO3)cc1C	-33%	-72*	.	-28%	?	?	5%
CCOC(=O)CSc1nc2ccc(NC(=O)CSc3nnnn3Cc3ccccc3)cc2s1	3%	-30	?	-17%	7%	?	-3%
O=C(Nc1cc(S(=O)(=O)N2CCOCC2)ccc1N1CCCC1)c1ccc(Cl)cc1	-14%	-51*	.	-30%	16%	-6%	0%
Cc1cc(NC(=O)CSCC(=O)Nc2nc3ccccc3s2)no1	-13%	6	.	-2%	27%	0%	.
O=C(NCc1n[nH]c(=S)n1-c1ccc(Br)cc1)c1ccc(S(=O)(=O)N2CCOCC2)cc1	4%	-3	-17%	2%	-13%	-12%	.
O=[N+]([O-])c1ccc(-c2cc(-c3ccc(Cl)cc3)n[nH]2)cc1	-10%	-69*	?	100µM*	-28%	?	2%
CSc1cccc(NC(=O)c2cnn3ccccc23)c1	-31%	-63*	5%	-10%	58%	-5%	-1%
CSc1nc(N)c2ncn([C@@H]3O[C@H](COP(=O)(O)OP(=O)(O)O)C(O)[C@H]3O)c2n1 (stereo partly specified)	-7%[60.1 µM]	.	.	.	.	.	.
Cc1cc(I)ccc1Nc1nc(NCCN2CCOCC2)nc(N2CCOCC2)n1	-13%	.	.	.	8%	.	.
COc1ccc(NC(=O)c2nnn(CC(=O)Nc3c(C)cc(C)cc3C)c2N)cc1OC	1%	.	14%	.	34%	-2%	.
CCCCN1CC2([N+](=O)[O-])C=CC(=O)C([N+](=O)[O-])(C1)C2CC(=O)c1ccccc1 (stereo unspecified)	0%	-18	-9%	-2%	133%	-14%	.
COc1ccc(-c2c(C#N)c(SCC(=O)Nc3ccc(C)c(C)c3)nc(C)c2C(=O)Nc2ccccc2)cc1OC	0%	.	-27%	.	22%	-24%	.
O=C(NCc1ccccc1F)C(=O)NCC(c1ccc2c(c1)OCO2)N1CCOCC1 (stereo unspecified)	-4%[60.1 µM]	.	9%	.	30%	?	.
CCS(=O)(=O)Nc1cc2c3c(c1)CCC(=O)N3CCC2	3%	-7	21%	1%	8%	4%	.
NC(=O)c1ccsc1NC(=O)COC(=O)CNC(=O)c1ccc(F)cc1	?	-51*	.	-12%	?	?	2%
CN(C)C(=O)c1ccc(NC(=O)COC(=O)C2=COCCO2)cc1	-27%	?	.	1%	?	0%	2%
COCCNc1nc(NCCOc2ccccc2)c2sc(-c3ccccc3)cc2n1	.	.	.	-8%	.	.	-1%
COc1cccc2c1C(=O)C[C@]1(CCCC[C@@H]1C)O2	0%	2	.	0%	-10%	-6%	-5%
Cc1onc(-c2c(F)cccc2Cl)c1C(=O)OCC(=O)NCc1ccco1	?	-51*	?	0%	?	?	-5%
N=C(N)S/C=C\C(=O)O	6%[19.4 µM]	.	.	.	.	.	.
CCCOc1ccc(CSc2ncn[nH]2)cc1	-2%	-71*	4%	?	?	-10%	3%
COc1ccc(S(=O)(=O)N(C(=O)c2ccco2)c2cc3sc(=O)oc3c3ccccc23)cc1	-14%	-61*	-8%	45µM*	?	-12%	-8%
CCOc1ccc(CC(=O)Nc2sc(Cc3ccccc3)c(C)c2C(N)=O)cc1OCC	-7%	-53*	-10%	-5%	-1%	-17%	-2%
O=C1NC(c2cc(Cl)cc([N+](=O)[O-])c2O)Nc2ccccc21 (stereo unspecified)	1%	-79*	-5%	3%	-23%	-12%	6%
COc1ccc(CC(=O)NCC(=O)NC(Cc2ccccc2)C(=O)O)cc1 (stereo unspecified)	?	-65*	-18%	-2%	i	-19%	-1%
SMILES	Pol kappa inh	PI5P4Ka inh	Pol beta inh	WRN helicase inh	POLI inh	POLH inh	ADP-Glo interf
COC(=O)C1=C(C)N(CCCCCC(=O)O)C(=O)NC1c1ccccc1 (stereo unspecified)	-16%	4	.	2%	?	-4%	.
COC(=O)c1ccccc1NC(=O)CN1CCC(n2nnc3cc(C(F)(F)F)ccc32)CC1	-4%	?	0%	-28%	-15%	-16%	4%
Oc1cc2c(cc1C(c1ccc(Cl)c(Cl)c1)N1CCCC1)OCO2 (stereo unspecified)	-8%	-74*	-8%	?	?	-24%	5%
O=C(c1ccc2c(c1)N(Cc1cccc(Cl)c1)C(=O)c1ccccc1S2(=O)=O)N1CCc2ccccc21	-11%[60.1 µM]	.	-17%	.	?	-4%	.
Fc1cccc(Cl)c1CNc1ccc(N2CCCC2)cc1	-9%	-63*	11%	-13%[57.1 µM]	100%	-14%	-21%
N#Cc1c(N)n(-c2ccc(O)cc2)c2nc3ccccc3nc12	-4%	3	-19%	-6%	18%	0%	.
CCOC(=O)C(=O)NCc1ccc(/C=C2/N=C(C)C(C(=O)OCC)=C2O)o1	?	-16	?	-24%	?	-11%	.
NS(=O)(=O)c1ccc(NC(=O)c2ccc(S(=O)(=O)N3CCc4ccccc43)cc2)cc1	0%	-66*	0%	-11%	?	-21%	-3%
CC1CCN(C(=O)c2ccc(COc3ccccc3Cl)o2)CC1	-7%	-55*	-3%	-9%	-10%	-15%	-1%
Cc1cccc(NC(=O)CSc2nc3[nH]c(=O)cc(O)c3s2)c1	-5%	-53*	.	-23%	?	?	6%
Clc1cccc(Cc2c(-c3ccco3)nc3ccc(Br)cn23)c1	.	-82*	.	-36%	.	.	-2%
Cc1ccc(S(=O)(=O)N(C(=O)c2ccco2)c2cc3sc(=O)oc3c3ccccc23)cc1	-15%	-56*	6%	56µM*	?	-11%	-1%
Cc1ccc(-c2csc3nc4cc(C(N)=O)ccc4c(=O)n23)cc1	-25%	-51*	?	-30%	?	-20%	-5%
COc1cc(-c2cc3nc(NCc4ccco4)ccn3n2)cc(OC)c1OC	.	3	.	-24%	.	.	.
Cc1ccc(NC(=O)CN(C)C(=O)COc2ccc(C(=O)c3ccc(F)cc3)cc2)cc1	?	-2	18%	-2%[11.6 µM]	?	?	5%
